Reference: paper PMC7819943, “Rice protein-binding microarrays: a tool to detect cis-acting elements near promoter regions in rice”
In all, about 39,000 sequences were measured (“fluorescence intensity (a.u.)”: median about 4,300, highest 2% from about 39,000 on). The list comes from a sample in which the highest values are over-represented; it also holds similar and randomly drawn sequences.

These sequences were tested against T1, OsSMF1 (Oryza sativa, UniProt Q6ZLB0 1-436) (assay: protein-binding microarray (RPBM); PBS, 2% BSA, 51.3 ng/ul salmon testes DNA, 50 uM zinc acetate, 200 nM TF, 25 C, 1 h; high values mean tight binding). Settings: protein: recombinant; tags: N-terminal polyhistidine and DsRed monomer fusion (pET32a); chain copies: 2; label: CyDye5-dUTP incorporated in the synthesized complementary strand; 3' TTTTT single-stranded linker to array surface; dsDNA, one strand shown.
T1 sequence: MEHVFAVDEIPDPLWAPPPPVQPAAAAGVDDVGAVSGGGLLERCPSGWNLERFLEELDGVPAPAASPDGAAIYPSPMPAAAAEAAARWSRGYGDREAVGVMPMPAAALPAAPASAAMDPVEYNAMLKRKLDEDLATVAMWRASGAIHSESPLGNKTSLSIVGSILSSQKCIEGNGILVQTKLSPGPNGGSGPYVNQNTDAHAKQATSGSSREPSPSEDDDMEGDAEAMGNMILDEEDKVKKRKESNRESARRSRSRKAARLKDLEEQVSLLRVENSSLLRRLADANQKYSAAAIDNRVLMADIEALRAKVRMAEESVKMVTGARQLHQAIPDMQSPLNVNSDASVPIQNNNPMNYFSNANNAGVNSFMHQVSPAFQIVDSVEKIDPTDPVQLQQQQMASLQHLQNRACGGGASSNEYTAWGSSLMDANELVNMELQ
Summary of the method: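 Transcription factors were each fused at the N-terminus to a polyhistidine tag plus DsRed and expressed in E. coli BL21-CodonPlus before Ni–NTA purification. Binding to a double-stranded custom Agilent array was carried out with 200 nM protein at 25 °C for 1 h in PBS, 2% BSA, salmon testes DNA and 50 µM zinc acetate. The binding signal is per-feature fluorescence intensity, in arbitrary units, on an Axon 4000B scanner.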

Going from “CGTAGGCTCGTCGCGGCCACGTACGCCATCCCGAGCTCGGCGGAGTCACCTAGTGCAG” to “TTGGCTTCTTCAACTTACGTTACCCAATGCATTATATTTGCGGAGTCACCTAGTGCAG”, the binding signal falls from 6280 fluorescence intensity (a.u.) to 4300 fluorescence intensity (a.u.).

First: ACTGCTCACGCCTTAACTGCGCGTCTTAAGGTGGCGTGGCCGGAGTCACCTAGTGCAG
Second: CGAGCCCACTCGAGGTGACTCACCTTGTTCCTCCACCAGTCGGAGTCACCTAGTGCAG
The binding signal of the first is lower: 4310 fluorescence intensity (a.u.) for the first, 18500 fluorescence intensity (a.u.) for the second.

Going from “TCTGAGTTACTTCCAAGTTGACTAGTTACCTCTTACTACCCGGAGTCACCTAGTGCAG” to “TTAATGTCCGAACACCTCATACAACGTGACGCGTCAAAACCGGAGTCACCTAGTGCAG”, the binding signal rises from 3260 fluorescence intensity (a.u.) to 6890 fluorescence intensity (a.u.).

Compared with “AGTTGGCGTGGATGGCCACGATTCTGGACCCGGGGTTGCCCGGAGTCACCTAGTGCAG”, “TTAATTCTAATGCCACTTAAGCGCAACGTCAACACCACGTCGGAGTCACCTAGTGCAG” is higher in binding signal: 3600 fluorescence intensity (a.u.) for the first, 18200 fluorescence intensity (a.u.) for the second.

First: ACCGATGCCATCATCCACGTCATCGTCCACGTGTCACCCACGGAGTCACCTAGTGCAG
Second: TATGTATGAATGACAACACCGCCACGTCAGCGCCACGTCACGGAGTCACCTAGTGCAG
The binding signal of the first is lower: 45100 fluorescence intensity (a.u.) for the first, 50400 fluorescence intensity (a.u.) for the second.

Compared with “GACAACCGAACACGTCGAGCCAGCGAATGATGAAACCCCACGGAGTCACCTAGTGCAG”, “CTGAATTTAGACACCTCAGCGCCACGTCAACTGGCGCTGACGGAGTCACCTAGTGCAG” is lower in binding signal: 31800 fluorescence intensity (a.u.) for the first, 18400 fluorescence intensity (a.u.) for the second.

First: CTCATCGTCCTCCACGTGTCCACCCATACACGTGTCGCCACGGAGTCACCTAGTGCAG
Second: ATTCTAATGACACCTAAGTGCCACGTCAACGCCACGTGGACGGAGTCACCTAGTGCAG
The binding signal of the first is lower: 29800 fluorescence intensity (a.u.) for the first, 45100 fluorescence intensity (a.u.) for the second.

Going from “ATGGACTGTTTTGTCAACTAAGTAATGCATGACACGTGGACGGAGTCACCTAGTGCAG” to “TACCAGTGTCACGCAGTGACGCAATGGATCATGCTATCCACGGAGTCACCTAGTGCAG”, the binding signal falls from 14500 fluorescence intensity (a.u.) to 4450 fluorescence intensity (a.u.).

First: GTCCGATCGGACGCACCACGCATCCTAGCCGTCCACGCCACGGAGTCACCTAGTGCAG
Second: AATCTCACCCATCCACGTGTCCCCAGATCTCATCCCCATCCGGAGTCACCTAGTGCAG
The binding signal of the first is lower: 3180 fluorescence intensity (a.u.) for the first, 18700 fluorescence intensity (a.u.) for the second.

First: ACGCATGGATCCACGTGACGTCACGCCACGTCATCCACCACGGAGTCACCTAGTGCAG
Second: CGGCGGCTTCTTGTTGGTGACGCCGCACGGCATGGTTGATCGGAGTCACCTAGTGCAG
The binding signal of the first is higher: 60800 fluorescence intensity (a.u.) for the first, 5370 fluorescence intensity (a.u.) for the second.

Compared with “CACTGCCCATTCGCCACGTCCCCTAACGCTCCAGGTTTATCGGAGTCACCTAGTGCAG”, “GAGATCGAACATCGATGCAGCCCCGCGTCAGGTGCCAAGTCGGAGTCACCTAGTGCAG” is lower in binding signal: 11800 fluorescence intensity (a.u.) for the first, 3510 fluorescence intensity (a.u.) for the second.

Going from “CACGTGTACAAGGGCAAAGCGCAACACCGACCCGAGTCCACGGAGTCACCTAGTGCAG” to “CATGGTGCGGGCCAGCTCAGCTGTGCACGTGGCATGCCACCGGAGTCACCTAGTGCAG”, the binding signal falls from 39300 fluorescence intensity (a.u.) to 17200 fluorescence intensity (a.u.).

Compared with “TTGAACCCCGTGTACATCAACAAACCACGTGTCCATCAAGCGGAGTCACCTAGTGCAG”, “ACCATGGTCTAACCTACGTGGCATGCCACGTGTGCGTGTGCGGAGTCACCTAGTGCAG” is higher in binding signal: 6220 fluorescence intensity (a.u.) for the first, 56000 fluorescence intensity (a.u.) for the second.

Compared with “TAACCATGGTCTTGCCTACGTGGCGTGCCACGTAGACGATCGGAGTCACCTAGTGCAG”, “ACCCAAAGCCACCCGCAACAACCGACGACGACGACGACCGCGGAGTCACCTAGTGCAG” is lower in binding signal: 34300 fluorescence intensity (a.u.) for the first, 24100 fluorescence intensity (a.u.) for the second.
